Experimental data as given in PubChem BioAssay (NCATS).
Where “and” joins values, the source holds several entries; their conditions need not be identical. Identical values can stand only once. Records with an inconclusive call do not appear. Calls of active or inactive are those of the source. Unless noted, calls come from the whole dose curve; as a rule, active = well fitted curve in the direction sought with a large enough effect; inconclusive = small, poorly fitted or top-dose-only effect, or another doubt; inactive = no such curve, though single readings can be large; an effect the other way counts as inactive or inconclusive.

Tests used:
[1] = Drug repurposing screens with cells derived from glioblastoma tumor samples (AID 1345199); details: GBM patient neurospheres viability, ATP luminescence, 48 h; note: nearly all actives have a fitted effect of over 40% in size; note: potency is the fitted concentration of half-maximal effect; for activity, negative = cell killing: % is set by controls: 0 for no effect and ±100 for the full control effect
How it was run: (§1)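 Primary testing used CD133+ neurospheres from four GBM patients, seven concentrations, 48 h exposure and ATP-based viability; confirmation added three slower-growing patient lines.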

astro = control astrocytes; test: as above; details: viability, ATP luminescence, 48 h; series mostly up to 45.9 µM
How it was run: as §1

Tov112D = test: Primary qHTS to identify gynecologic anti-cancer compounds using libraries of approved drugs and bioactive compounds (AID 1345084); details: Gynecologic cancer cell panel viability, ATPlite luminescence, 48 h; series mostly up to 57.5 µM; note: nearly all actives have a fitted effect of over 55% in size; note: potency is the fitted concentration of half-maximal effect
How it was run: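 Cells, 1,000 per well, plated 16 h, then exposed 48 h at 37 C to compounds. Viability by ATPlite luminescence after 15 min at room temperature.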

[2] = target: Nuclear receptor subfamily 1 group I member 2 (Rattus norvegicus) (UniProt Q9R1A7); test: qHTS assay for small molecule activators of the rat pregnane X receptor (rPXR) signaling pathway (AID 651751; call rule not given here; note: 0% is about no effect); details: rPXR reporter cells, luciferase (One-Glo), 24 h
Nuclear receptor subfamily 1 group I member 2 (Rattus norvegicus), sequence (Q9R1A7 whole entry, looked up): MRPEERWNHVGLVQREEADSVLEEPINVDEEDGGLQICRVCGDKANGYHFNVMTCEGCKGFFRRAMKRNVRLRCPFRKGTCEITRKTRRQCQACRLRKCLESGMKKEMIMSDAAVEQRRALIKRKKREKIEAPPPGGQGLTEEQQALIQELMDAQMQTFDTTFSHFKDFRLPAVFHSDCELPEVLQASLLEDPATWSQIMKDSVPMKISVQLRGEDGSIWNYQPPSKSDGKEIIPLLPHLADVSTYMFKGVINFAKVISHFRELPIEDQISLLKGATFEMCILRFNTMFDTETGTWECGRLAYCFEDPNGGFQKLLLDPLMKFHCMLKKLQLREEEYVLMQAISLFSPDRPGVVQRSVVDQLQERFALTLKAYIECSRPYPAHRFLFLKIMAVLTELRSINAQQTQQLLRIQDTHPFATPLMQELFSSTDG

[3] = qHTS assay for small molecule activators of the human pregnane X receptor (PXR) signaling pathway (AID 720659; call rule not given here; note: 0% is about no effect); details: DPX-2 HepG2 CYP3A4-luciferase, 24 h; series mostly up to 92.3 µM
[4] = qHTS assay to identify inhibitors of the type 1 interferon - major histocompatibility complex class I in skeletal muscle: Counter screen cell viability and HiBit confirmation (AID 1347412); details: iHSKM muscle cells + IFN-b, HiBiT or CellTiter-Glo, 24 h; Potency: HiBiT; Viability, at 45.9 µM (top of the series); note: % is set by controls: 0 for no effect and ±100 for the full control effect; nearly all actives have a fitted effect of over 60% in size
How it was run: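 Duplicate plates, pinned identically: one read for HiBiT-tagged endogenous HLA-B luminescence, the other for ATP-content viability via CellTiter Glo. Cells were genome-engineered human myoblasts given 4 ng/ml IFN-b; compounds 12-pt, 1:3 from 46 uM final; 24 hr exposure.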

[5] = at 46.1 µM (top of the series), tumour line C
[6] = at 20 µM (top of the series), tumour line C
[7] = at 21.2 µM (top of the series), tumour line B
[8] = at 21.2 µM (top of the series), tumour line D
[9] = at 45.9 µM (top of the series), tumour line B
[10] = at 45.9 µM (top of the series), tumour line D
[11] = at 46 µM (top of the series), tumour line A

COc1ccccc1N1CCN(CC(O)COc2cccc3ccccc23)CC1 (stereo not drawn)
active: Potency ([1]; tumour line A) 12.6 µM
inactive: activity, negative = cell killing [1, 5] -13.1% | Potency (astro)

Cc1cc(C(C)(C)C)cc(C)c1CC1=NCCN1
inactive: Potency (Tov112D) | activity, negative = cell killing [1, 6] -2.93% | activity, negative = cell killing [1, 7] -9.52% | activity, negative = cell killing [1, 8] -25.7% | Potency (astro)

O=C(Nc1ccc([N+](=O)[O-])cc1Cl)c1cc(Cl)ccc1O
inactive: max response [2] -12.4% | outcome [3]
active: Potency (Tov112D) 2 µM | Potency (astro) 0.282 µM

Nc1ccn([C@H]2CC[C@@H](CO)O2)c(=O)n1
inactive: Potency (Tov112D) | activity, negative = cell killing [1, 9] -3.23% | activity, negative = cell killing [1, 10] -22.8% | activity, negative = cell killing [1, 5] -9.64% | Potency (astro) | max response [2] 4.04% and 0.741% | outcome [3]

O=C1N(c2ccccc2)c2ccccc2C1(Cc1ccncc1)Cc1ccncc1
inactive: Potency (Tov112D) | activity, negative = cell killing [1, 9] -5.15% | activity, negative = cell killing [1, 10] -2.7% | activity, negative = cell killing [1, 5] -22.5% | Potency (astro)

CN1CCN2c3ccccc3Cc3ccccc3C2C1 (stereo not drawn)
inactive: activity, negative = cell killing [1, 5] -2.24%
active: Potency ([1]; tumour line A) 11.2 µM | Potency ([1]; tumour line D) 20 µM

CCOC(=O)C(C)(C)Oc1ccc(Cl)cc1
inactive: Potency (Tov112D) | activity, negative = cell killing [1, 9] -9.66% | activity, negative = cell killing [1, 10] -5.13% | activity, negative = cell killing [1, 5] 5.62% | Potency (astro) | max response [2] 2.24% | outcome [3]

CN(Cc1cnc2nc(N)nc(N)c2n1)c1ccc(C(=O)N[C@@H](CCC(=O)O)C(=O)O)cc1
inactive: activity, negative = cell killing [1, 9] 5.57% | activity, negative = cell killing [1, 10] 3.85% | activity, negative = cell killing [1, 11] 1.95% | activity, negative = cell killing [1, 5] -0.888% | max response [2] -4.55% | outcome [3]

C[C@@H]1CC(=O)NN=C1c1ccc(NN=C(C#N)C#N)cc1
inactive: Potency (Tov112D) | activity, negative = cell killing [1, 9] -23.8% | activity, negative = cell killing [1, 5] -26.3% | Potency (astro)

CC[C@@]1(O)C(=O)OCc2c1cc1n(c2=O)Cc2cc3c(CN(C)C)c(O)ccc3nc2-1
inactive: activity, negative = cell killing [1, 5] -20.9%
active: Potency (Tov112D) 316 nM and 1.41 µM | Potency ([1]; tumour line A) 0.891 µM | Potency ([1]; tumour line D) 3.55 µM | Potency (astro) 17.8 µM

Fc1ccc([C@@H]2CCNC[C@H]2COc2ccc3c(c2)OCO3)cc1
inactive: Potency (Tov112D) | Potency [4]

NCCc1cnc[nH]1
inactive: Potency (Tov112D) | activity, negative = cell killing [1, 9] 27.7% | activity, negative = cell killing [1, 10] 2.11% | activity, negative = cell killing [1, 5] 0.797% | Potency (astro)

Cc1cn([C@H]2C[C@H](N=[N+]=[N-])[C@@H](CO)O2)c(=O)[nH]c1=O
inactive: Potency (Tov112D) | activity, negative = cell killing [1, 9] -5.14% and -10.6% | activity, negative = cell killing [1, 10] -11% and -22.6% | activity, negative = cell killing [1, 5] -8.55% and -21.3% | Potency (astro) | max response [2] -4.33% and 1.62%

Clc1ccc2nsnc2c1NC1=NCCN1
inactive: Potency (Tov112D) | activity, negative = cell killing [1, 9] -9.87% | activity, negative = cell killing [1, 10] 1.91% | activity, negative = cell killing [1, 5] 8.38% | Potency (astro)

Nc1c2c(nc3ccccc13)CCCC2
inactive: Potency (Tov112D) | activity, negative = cell killing [1, 9] 1.31% | activity, negative = cell killing [1, 5] -23.5% | Potency (astro) | max response [2] 4.58% | outcome [3]
active: Potency ([1]; tumour line A) 20 µM

O=c1[nH]cc(F)c(=O)[nH]1
inactive: Potency (Tov112D) | activity, negative = cell killing [1, 9] -26.1% | activity, negative = cell killing [1, 11] -11.3% | activity, negative = cell killing [1, 5] -29.9% | outcome [3]

Cn1cnc2c1c(=O)[nH]c(=O)n2C
inactive: Potency (Tov112D) | activity, negative = cell killing [1, 9] 0.295% | activity, negative = cell killing [1, 10] -15.5% | activity, negative = cell killing [1, 5] 1.28% | Potency (astro) | max response [2] 2.94%

O=c1c(-c2ccc(O)cc2)coc2cc(O)cc(O)c12
inactive: activity, negative = cell killing [1, 5] -25.8% | max response [2] -0.208% and 4.35%
active: Potency (astro) 10 µM

CC(C)NCC(O)c1ccc(O)c(O)c1 (stereo not drawn)
inactive: Potency (Tov112D) | activity, negative = cell killing [1, 9] -7.24% | activity, negative = cell killing [1, 10] 4.85% | activity, negative = cell killing [1, 5] 7.09% | max response [2] -3.83% and 3.86%

COc1ccc2[nH]cc(CCNC(C)=O)c2c1
inactive: Potency (Tov112D) | activity, negative = cell killing [1, 9] -3.86% | activity, negative = cell killing [1, 10] 3.96% | activity, negative = cell killing [1, 11] -18.9% | activity, negative = cell killing [1, 5] -11.3% | max response [2] 3.19% and 0.0273% and 3.25% | outcome [3]

CN1C(C(=O)Nc2ccccn2)=C(O)c2ccccc2S1(=O)=O
inactive: Potency (Tov112D) | activity, negative = cell killing [1, 6] -3.14% | activity, negative = cell killing [1, 7] -6.49% | activity, negative = cell killing [1, 8] 0.702% | Potency (astro)

CC#C[C@]1(O)CC[C@H]2[C@@H]3CCC4=CC(=O)CCC4=C3[C@@H](c3ccc(N(C)C)cc3)C[C@@]21C
inactive: Potency (Tov112D) | outcome [3]

CN(C)CCCN1c2ccccc2CCc2ccc(Cl)cc21
inactive: activity, negative = cell killing [1, 5] -8.66%
active: Potency ([1]; tumour line A) 5.01 µM | Potency ([1]; tumour line B) 20 µM | Potency ([1]; tumour line D) 12.6 µM

Cn1c(=O)c2c(ncn2C)n(C)c1=O
inactive: Potency (Tov112D) | activity, negative = cell killing [1, 9] -15% | activity, negative = cell killing [1, 10] -11.6% | activity, negative = cell killing [1, 11] -31.4% | activity, negative = cell killing [1, 5] -0.268% | max response [2] 0.943% and 1.54% | outcome [3]
